# Assay outcomes as filed in PubChem BioAssay.
# Hits are enriched below; roughly 6.6% of the tested compounds scored in any of these assays.
# KB-V1 cytotox: KB-V1 MDR subline cytotoxicity. Potency, µM (series often up to 46.1 µM), actives largely listed as cytotoxic. 3.4% of 400,000 active. KB-V1 MDR cells viability, CellTiter-Glo, 72 h; note: nearly all actives have a fitted effect of over 60% in size
#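 KB-V1, DMEM (no phenol red) + 10% FBS; cpd pin-transferred, titration series; 72 h, 37 degrees C; CellTiter-Glo, luminescence. Data normalized, curve-fit.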
# SW480 rerep: inducers of DNA re-replication in SW480 colon cancer cells; SW480 DNA re-replication, Hoechst DNA content imaging, 48 h; Potency, µM (highest dose often 46.1 µM), usual class: activators; 1.8% of 340,000 active; note: nearly all actives have a fitted effect of over 55% in size
#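 Image-based read-out: total Hoechst fluorescence of nuclei (405 nm excitation, 500-530 nm emission), with hits raising the fraction of high-intensity nuclei. SW480 colon cells incubated 48 hr with compounds at 37 C.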
# RGS4 inhibitor: human RGS4 inhibition. P49798. Potency, µM (highest dose often 114 µM), usual class: inhibitors. Transcreener GDP fluorescence polarization, RGS4-accelerated GTP hydrolysis. 0.039% of 390,000 active; note: nearly all actives have a fitted effect of over 75% in size
# Target sequence (P49798 whole entry, looked up): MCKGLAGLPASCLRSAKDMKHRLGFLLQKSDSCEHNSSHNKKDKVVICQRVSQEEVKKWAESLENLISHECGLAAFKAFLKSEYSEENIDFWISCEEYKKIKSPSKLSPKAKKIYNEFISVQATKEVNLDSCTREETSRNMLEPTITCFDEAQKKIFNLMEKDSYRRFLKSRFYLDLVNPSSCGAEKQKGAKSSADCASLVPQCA
#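 MLSMR compounds (23 nl, pin-transferred) preincubated 10 min at room temperature with a 500nM (2x) first reagent, then RGS4 at 900nM (2x) plus Transcreener GDP mix added; fluorescence polarization (620/688 nm) read before and after 90 min at 30 °C.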
# PTAP TSG101 blk: blocks PTAP/TSG101 interaction to inhibit HIV-1 budding; 340,000 tested, under 10 active; Potency, µM (top dose mostly 115 µM), usual class: inhibitors; Fluorescence polarization, FITC-PTAP peptide / Tsg101 binding; Q99816; AID 493005; active = well fitted inhibition curve with a large enough effect in the main read-out, with a control signal flat, not every such curve was filed as active; inconclusive = small, poorly fitted or top-dose-only effect, or effect the other way, or a change in a side signal; inactive = no such curve, though single readings can be large or run the other way
# Target sequence (Q99816 whole entry, looked up): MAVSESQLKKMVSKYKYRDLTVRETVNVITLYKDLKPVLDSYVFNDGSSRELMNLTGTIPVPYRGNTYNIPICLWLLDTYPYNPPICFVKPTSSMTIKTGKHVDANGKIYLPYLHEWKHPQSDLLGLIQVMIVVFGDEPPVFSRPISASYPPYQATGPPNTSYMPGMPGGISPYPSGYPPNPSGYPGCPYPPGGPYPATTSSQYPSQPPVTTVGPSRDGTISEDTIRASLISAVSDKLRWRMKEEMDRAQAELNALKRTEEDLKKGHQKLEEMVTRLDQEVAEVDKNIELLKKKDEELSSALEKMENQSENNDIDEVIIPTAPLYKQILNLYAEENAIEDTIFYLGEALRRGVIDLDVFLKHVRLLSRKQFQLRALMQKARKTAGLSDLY
#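 Compounds were pin-transferred onto Tsg101 binding domain (10 uM final) in HEPES pH 7.5 buffer, then FITC-PTAP peptide was added at 50 nM final. After 20 min at RT, polarization reported peptide displacement across a qHTS concentration series.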
# KB-3-1 tox: KB-3-1 parental cell cytotoxicity. KB-3-1 viability, CellTiter-Glo ATP luminescence, 72 h. Potency, µM (series often up to 46.1 µM), hits mostly cytotoxic. 1.4% of 400,000 active; note: nearly all actives have a fitted effect of over 60% in size
#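 Luminescent ATP read-out (CellTiter-Glo) measures survival of drug-naive KB-3-1 cells after 72 h compound exposure at 37 °C. Titration series was screened from lowest to highest concentration, with DMSO vehicle plates as background controls.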
# MCF10A rerep: induces DNA re-replication in MCF 10a normal breast cells; MCF 10A DNA re-replication, Hoechst nuclear intensity, 48 h; Potency, µM (series often up to 46.1 µM), usual class: activators; 2.9% of 350,000 active; AID 624296; note: nearly all actives have a fitted effect of over 50% in size
# Numbers stand for hits; 0 = inactive; ? = inconclusive; - = not tested or not shown; ! = a repeat was not active; [ ] = remark or other dose. Unless noted, calls come from the whole dose curve; as a rule, active = well fitted curve in the direction sought with a large enough effect; inconclusive = small, poorly fitted or top-dose-only effect, or another doubt; inactive = no such curve, though single readings can be large; an effect the other way counts as inactive or inconclusive.
SMILES,KB-V1 cytotox,SW480 rerep,RGS4 inhibitor,PTAP TSG101 blk,KB-3-1 tox,MCF10A rerep
COc1ccc(Cl)cc1NC(=O)CN(C)C(=O)c1ccc(N2CCCCCC2)c([N+](=O)[O-])c1,?,?,0,0,?,0
Cc1ccccc1C(=O)Nc1nnc(S(=O)(=O)N2CCCc3ccccc32)s1,0,-,0,-,0,-
Cc1ccc(C(=O)c2oc3ccccc3c2NC(=O)c2cc(-c3cc(C)ccc3O)n[nH]2)cc1,?,?,0,0,?,1.64µM
O=C1Cc2ccccc2C1=C1C=c2ccccc2=C1,0,-,-,-,?,-
COc1ccc(N2C(=O)c3ccc(C(=O)Nc4ccccc4O)cc3C2=O)cc1,?,0,0,0,0,2.9µM
CCCCOc1ncnc2c1[nH]c1ccc(C)cc12,7.31µM,0,0,0,?,0
S=C(NCc1ccco1)N1CCN(c2cccc(Cl)c2)CC1,0,0,0,0,0,0
CCCN(C(=O)Nc1cn(CC(C)C)c(=O)c2ccccc12)c1ccc(F)cc1,?,-,0,-,0,-
COc1c(Cl)cc(Cl)cc1/C=N/NC(=O)c1nnn(-c2nonc2N)c1CN1CCC(C)CC1,?,?,0,0,0,5.8µM
COc1ccc(OC)c(NC(=O)C2C3C=CC(C3)C2C(=O)NCc2cccnc2)c1 (stereo unspecified),?,0,0,0,0,0
Cc1ccc(S(=O)(=O)N2[C@@H](c3ccc(Br)cc3)C(C(=O)O)=CC[C@H]2c2cccc(C)c2)cc1,0,?,0,0,0,0
Cc1ccc(NC(=O)CSc2nn(-c3ccc(Cl)cc3)c(=S)s2)cc1S(=O)(=O)N(C)C,21µM,-,0,0,?,0
O=C(Nc1cccc(Cl)c1)C1CCCN(S(=O)(=O)c2ccc(F)cc2)C1 (stereo unspecified),6.5µM,0,0,0,?,0
CCOc1ccc(-c2nnc3sc(-c4ccccc4OC)nn23)cc1,0,0,0,0,0,0
CS(=O)(=O)N(CC(=O)Nc1ccc2c(c1)OCCO2)c1ccc2c(c1)OCO2,0,0,0,0,0,0
O=C(N/N=C/c1ccco1)C(O)C(O)C(=O)N/N=C/c1ccco1 (stereo unspecified),0,0,0,0,0,0
Cn1cc(/C=N/n2cnc3scc(-c4ccccc4)c3c2=O)c2ccccc21,2.1µM,15µM,0,0,5.2µM,?
O=C(CN1CCN(C(c2ccccc2)c2ccccc2)CC1)NC(=O)NCc1ccco1,2.3µM,?,0,0,0,0
Cc1ccc(Nc2nc(C)nc(N)c2S(=O)(=O)c2ccccc2)cc1,0,-,0,-,0,-
COc1ccc(NC(=O)Cc2ccc(Cl)cc2)cc1NC(=O)c1ccco1,7.31µM,0,0,0,0,0
COc1ccccc1C(CNC(=O)CCNS(=O)(=O)c1ccc(Br)cc1)N1CCCC1 (stereo unspecified),0,6.5µM,0,0,0,0
COC1=C(Nc2ccc(C)cc2)C(=O)c2ccccc2C1=O,18.4µM,?,0,0,0,?
CC(C)CSc1nc2ccccc2[nH]1,?,?,0,0,0,0.581µM
O=C(NCc1ccccc1)Nc1cccn(Cc2ccccc2)c1=O,?,0,0,0,0,0
Cc1ccc2nc(SCC(=O)Nc3cc([N+](=O)[O-])ccc3F)[nH]c2c1,21µM,0,0,0,0,?
SMILES,KB-V1 cytotox,SW480 rerep,RGS4 inhibitor,PTAP TSG101 blk,KB-3-1 tox,MCF10A rerep
COc1ccc(-c2nc(SCC(=O)Nc3ccc4c(c3)OCCO4)c(-c3ccc(C)cc3)[nH]2)cc1OC,0,-,0,-,0,-
CCOC(=O)c1cnc2c(ccc3ccccc32)c1Nc1ccc(OC)c(OC)c1,?,-,0,-,7.3µM,-
CCn1nc(NC(=O)c2ccccn2)c2cc3cccc(C)c3nc21,0,?,0[11.4 µM],0,0,12µM
Cn1c2ccc(F)cc2c2ncn(Cc3ccco3)c(=O)c21,4.11µM,0,0,0,0,?
O=C(COC(=O)c1ccccc1C(=O)c1ccc(Cl)c([N+](=O)[O-])c1)NC1CCCCCC1,0,3.7µM,0,0,?,2.6µM
CN(C)CCCN1c2ccccc2Sc2ccc(Cl)cc21,13µM!,?,0,0,?,?
Clc1ccc(-c2csc3ncnc(Sc4nnnn4-c4ccccc4)c23)cc1,0,-,-,-,?,-
COc1ccc(NC(=O)Cn2c(=O)n(Cc3ccc4c(c3)OCO4)c(=O)c3ccc(C(=O)NC4CCCCC4)cc32)cc1,?,-,0,-,0,-
COc1ccc(C2CC(C(F)(F)F)n3nc(C(=O)NCc4c(C)nn(C)c4C)c(Cl)c3N2)cc1 (stereo unspecified),6.5µM,0,0,0,?,0
CC(=O)c1ccc(Oc2ncnc(N)c2[N+](=O)[O-])cc1,?,0,0,0,?,4.1µM
CN(CC(=O)Nc1ccccc1Br)C(=O)c1cccc(S(=O)(=O)N2CCc3ccccc32)c1,18µM,0,0,0,0,?
O=C(Nc1nc2ccc(C(=O)N3CCCCC3)cc2s1)C1CCCCC1,3.7µM,6.5µM,0,0,5.8µM,4.1µM
O=C(NC1CCCCC1)c1cnn2c1NC(=C1CC1)C=C2C(F)F,0,-,0,-,0,-
CCn1cc(C(=O)NCc2ccc(C)cc2)c(=O)c2cc(S(=O)(=O)N3CCCCCC3)ccc21,0,-,?,-,0,-
Cc1ccc(NS(=O)(=O)c2ccc(C)c(NC(=O)COc3ccccc3)c2)c(C)c1,21µM,0,0,0,0,0
CCCn1c(CN2CCN(C(=O)OCC)CC2)nc2cc(NC(=O)CC)ccc21,?,6.51µM,0,0,9.2µM,16.4µM
